Compound activity as filed in PubChem.
hgDAF-12 ag: activates the H. glycines DAF-12 receptor ligand-binding domain. HEK293 GAL4-hgDAF12 UAS-luciferase reporter, agonist luminescence; normalized to butyrate control. activation, % at 6.8 µM. 1.8% of 370,000 active;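 active = activation above a cutoff set at the mean of all screened compounds plus 3 SD, cut at about 10% in these data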
DAX1 inh-1: blocks DAX1 repression of SF-1 activated StAR promoter | HEK293T StAR-luciferase reporter, SF-1/DAX-1 repression relief | inhibition, % at 6.8 µM | 1.1% of 370,000 active | AID 652010;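 active = inhibition above the mean over all tested compounds plus 3 SD, cut at about 3.6% in these data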;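 note: higher inhibition means more luminescence from relief of DAX-1 repression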
hcDAF12 agonist: activates DAF-12 receptor from parasite H. contortus | activation, % at 6.8 µM | HEK293 hcDAF-12 lit1-tk-luc reporter, luminescence; 0% DMSO, 100% Δ7-dafachronic acid | 1.4% of 370,000 active;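 active = activation above the mean of all tested compounds plus 3 SD, cut at about 5.5% in these data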
DAX1 inh-2: inhibitors of human orphan nuclear receptor DAX1 (NR0B1) | 0.99% of 340,000 active | HEK293 Gal4-DAX1 luciferase reporter, luminescence | P51843 | AID 504766 | inhibition, % at 6.75 µM;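 active = inhibition above the mean over all tested compounds plus 3 SD, cut at about 4.2% in these data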;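 note: inhibition shows as a rise in luminescence from relieved DAX1 repression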
ssDAF12 agonist: activators of S. stercoralis DAF-12 nuclear receptor; HEK293 ssDAF-12/GRIP1 lit1-tk-luc reporter, luminescence; % of 3 µM dafachronic acid response; activation, % at 6.8 µM; 1% of 370,000 active; AID 652126;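 active = activation above the mean over all tested compounds plus 3 SD, cut at about 0.9% in these data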
DAX1 conf: NR0B1 (human) inhibition, confirmation. shares compounds with DAX1 inh-1. HEK293T StAR-promoter luciferase reporter, SF-1/DAX-1 repression. inhibition, % at 6.8 µM. 87% of 2,400 active. AID 652134;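 active = inhibition above the average of every tested compound plus 3 SD, cut at about 3.8% in these data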;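 note: active compounds raise luminescence by relieving repression of the StAR reporter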
Target sequence (P51843 whole entry, looked up): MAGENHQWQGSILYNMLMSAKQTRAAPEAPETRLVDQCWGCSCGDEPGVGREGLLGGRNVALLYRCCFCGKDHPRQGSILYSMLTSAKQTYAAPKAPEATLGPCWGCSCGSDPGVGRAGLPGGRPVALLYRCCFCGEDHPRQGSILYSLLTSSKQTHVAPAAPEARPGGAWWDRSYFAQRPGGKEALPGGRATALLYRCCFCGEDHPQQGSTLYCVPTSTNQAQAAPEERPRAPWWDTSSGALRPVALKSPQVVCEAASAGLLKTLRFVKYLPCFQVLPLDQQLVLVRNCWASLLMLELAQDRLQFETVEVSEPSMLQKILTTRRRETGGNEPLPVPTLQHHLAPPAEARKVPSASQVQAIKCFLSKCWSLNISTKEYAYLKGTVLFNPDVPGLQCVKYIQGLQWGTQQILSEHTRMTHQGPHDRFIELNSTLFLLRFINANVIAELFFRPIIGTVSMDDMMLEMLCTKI
SF1 AF2mut Luc: nonselective inhibitor or artifact in SF-1 mutant DAX1 counter-screen; shares compounds with DAX1 inh-1; HEK293 StAR-luciferase, SF-1 AF2 mutant, luminescence; inhibition, % at 6.8 µM; 78% of 2,400 active; AID 652136;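 active = inhibition above the mean of all tested compounds plus 3 SD, cut at about 3% in these data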
LXR ag: counter-screen for hcDAF-12 agonists: agonists of human LXR-beta | shares compounds with hcDAF12 agonist | HEK293 Gal4-LXR tk-luc reporter, luminescence, 24 h; normalized: DMSO 0%, positive control 100% | activation, % at 6.8 µM | 3,400 tested, under 10 active | AID 743027;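 active = mean percent activation of the reporter above a cutoff set as the average over tested compounds plus their standard deviation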
hcDAF12 ag: confirmation of H. contortus DAF-12 agonists; HEK293 hcDAF-12 lit1-tk-luc reporter, luminescence; % of Δ7-dafachronic acid response; shares compounds with hcDAF12 agonist; AID 743032; 61% of 3,400 active; activation, % at 6.8 µM;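 active = mean activation across triplicate tests above the threshold derived from the earlier primary screen, cut at about 5.5% in these data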
hgDAF12 ag: confirmation of H. glycines DAF-12 agonists; shares compounds with hgDAF-12 ag; 80% of 3,300 active; HEK293 GAL4-hgDAF12 luciferase reporter, agonist mode; percent of butyrate response; activation, % at 6.8 µM;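 active = mean activation over triplicate wells above the hit cutoff derived from the earlier primary screen, cut at about 11% in these data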
LXR ag 2: counter-screen for DAF-12 agonists: agonists of human LXR-beta | HEK293 Gal4-LXR luciferase reporter, 24 h | shares compounds with hgDAF-12 ag | 3,300 tested, under 10 active | activation, % at 6.8 µM;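 active = mean activation of the triplicate above a set limit carried over from the primary screen, none filed active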
Large screens that a line does not name were inactive (follow-up assays come after a bar, where shown). Shown are actives, neighbours in structure and some others; about 4.1% of the full set was active somewhere.

Cc1cccc(N/C=C/C(=O)c2cccs2)c1C	hgDAF-12 ag 13, DAX1 inh-1 6.3, hcDAF12 agonist 15, ssDAF12 agonist 2.9 | DAX1 conf 14 | SF1 AF2mut Luc 7.3 | LXR ag inactive | hcDAF12 ag 21
Nc1c(-c2ccccc2)cnc2cc(-c3ccccc3)nn12	hgDAF-12 ag 22.0, DAX1 inh-1 6.0, DAX1 inh-2 5.6, ssDAF12 agonist 0.9 | DAX1 conf 16.3 | SF1 AF2mut Luc 7.7 | hgDAF12 ag 25.8 | LXR ag 2 inactive
Brc1ccc2nc(-c3c[nH]c4ccccc34)cn2c1	hgDAF-12 ag 22, DAX1 inh-1 8.8, hcDAF12 agonist 11, DAX1 inh-2 6.2 | DAX1 conf 18 | SF1 AF2mut Luc 8.5 | LXR ag inactive | hcDAF12 ag 9.6 | hgDAF12 ag 21 | LXR ag 2 inactive
Cc1cc(C)c2nc(NC(=O)c3ccco3)sc2c1	DAX1 inh-1 19.1, hcDAF12 agonist 6.6, ssDAF12 agonist 1.0 | DAX1 conf 13.4 | SF1 AF2mut Luc inactive | LXR ag inactive | hcDAF12 ag 9.2
Nc1c(C(=O)Nc2ccc(Cl)cc2)oc2ccccc12	hgDAF-12 ag 20, DAX1 inh-1 6.4, hcDAF12 agonist 22, DAX1 inh-2 4.3, ssDAF12 agonist 2.2 | DAX1 conf 15 | SF1 AF2mut Luc 11 | LXR ag inactive | hcDAF12 ag 16 | hgDAF12 ag 24 | LXR ag 2 inactive
O=C(NCCOc1ccccc1F)c1ccc2c(=O)n3c(nc2c1)CCC3	hgDAF-12 ag 16, DAX1 inh-1 8.5 | DAX1 conf 7.8 | SF1 AF2mut Luc 4.5 | hgDAF12 ag 12 | LXR ag 2 inactive
COc1ccc(-c2cn3cccc(C)c3n2)cc1F	hgDAF-12 ag 18, DAX1 inh-1 5.0, hcDAF12 agonist 7.9, ssDAF12 agonist 1.0 | DAX1 conf 14 | SF1 AF2mut Luc 9.0 | LXR ag inactive | hcDAF12 ag inactive | hgDAF12 ag 16 | LXR ag 2 inactive
O=C(Nc1ccccc1Cl)c1ccc2c(=O)n3c(nc2c1)CCC3	hgDAF-12 ag 15, DAX1 inh-1 12 | DAX1 conf 8.8 | SF1 AF2mut Luc 5.0 | hgDAF12 ag 14 | LXR ag 2 inactive
NS(=O)(=O)c1ccc(N2N=C(c3ccccc3)CC2c2ccccc2)cc1 (stereo not drawn)	none
O=C(NC1CCN(Cc2ccccc2)CC1)C1CCN(c2nnc(-n3cccc3)s2)CC1	none
C/C(=N\Nc1cccc2cccnc12)c1ccc[nH]1	hgDAF-12 ag 20, DAX1 inh-1 7.5, hcDAF12 agonist 10, ssDAF12 agonist 1.3 | DAX1 conf 14 | SF1 AF2mut Luc 5.2 | LXR ag inactive | hcDAF12 ag 9.9 | hgDAF12 ag 18 | LXR ag 2 inactive
O=C(Nc1ccccc1O)c1ccc(NS(=O)(=O)c2cccc3cccnc23)cc1	hgDAF-12 ag 84, DAX1 inh-1 54, hcDAF12 agonist 19, DAX1 inh-2 18, ssDAF12 agonist 2.3 | DAX1 conf 91 | SF1 AF2mut Luc 38 | LXR ag inactive | hcDAF12 ag 13 | hgDAF12 ag 89 | LXR ag 2 inactive
CCc1sc(C(=O)Nc2ncccc2O)cc1C	hgDAF-12 ag 22, DAX1 inh-1 22, hcDAF12 agonist 7.9, ssDAF12 agonist 1.0 | DAX1 conf 15 | SF1 AF2mut Luc 6.2 | LXR ag inactive | hcDAF12 ag 7.9 | hgDAF12 ag 26 | LXR ag 2 inactive
O=C(CSc1nnc(NC(=O)c2ccc(F)cc2)s1)NCc1ccco1	hgDAF-12 ag 14, DAX1 inh-1 6.5 | DAX1 conf 9.3 | SF1 AF2mut Luc 5.1 | hgDAF12 ag 12 | LXR ag 2 inactive
CN1CCCCC(NC(=O)c2ccc(Cl)cc2Cl)C1=O (stereo not drawn)	none (no result: DAX1 inh-2)
